The values below come from PubChem BioAssay.

Activity calls are given as the source filed them. Unless noted, the rule behind the calls is not given here.

For assay [1], the system named is XIP peptide (Xip251-270) binding. As to the kind of experiment: XIP fragment 251-270 binding compounds – biochemical, small-molecule microarray, fluorescence 635/667 nm, 0.1 µg/mL protein, primary screen (AID 1182). The following applies: fluorescent protein binding, 635 nm, higher = more signal, called active from +8 up or from −8 down.
In the next assay the test system is XIP peptide (Xip251-270). Description: compounds binding XIP fragment 251-270 – biochemical, small-molecule microarray, fluorescence 635/667 nm, 0.5 µg/mL protein, primary screen (AID 1183). The conditions noted are these: fluorescence 635 nm, higher = more signal.
A short description of assay [2]: blood-stage malaria parasite viability loss – strain 3D7, DAPI fluorescence, 100 nL, primary screen (AID 1184).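 Note: parasites grown inside human red blood cells in medium with human serum.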 The conditions noted are these: P. falciparum 3D7 growth, 3 d, higher = more signal.
Assay [3] addresses Homeobox protein Hox-A13 (Mus musculus) (UniProt Q62424). As to the kind of experiment: disruptors of Hoxa13 oligonucleotide interaction – biochemical, fluorescence polarization, labeled oligonucleotide, primary screen (AID 1185). The conditions noted are these: Hoxa13:DNA binding, 15 min, higher = more signal, called active from +8 up or from −8 down.
Assay [4] can be described thus: blockers of DNA damage checkpoint Chk1 activation – imaging, HeLa, hydroxyurea, phospho-Chk1 antibody, percent positive cells, primary screen (AID 1186). The following applies: hydroxyurea-induced phospho-Chk1 immunofluorescence imaging, higher = more signal.
The nature of assay [5]: blockers of DNA damage checkpoint Chk1 activation – imaging, HeLa, hydroxyurea, phospho-Chk1 nuclear intensity, primary screen (AID 1187). The conditions noted are these: hydroxyurea-induced phospho-Chk1 immunofluorescence imaging, higher = more signal.

Homeobox protein Hox-A13 (Mus musculus), sequence (Q62424 whole entry, looked up): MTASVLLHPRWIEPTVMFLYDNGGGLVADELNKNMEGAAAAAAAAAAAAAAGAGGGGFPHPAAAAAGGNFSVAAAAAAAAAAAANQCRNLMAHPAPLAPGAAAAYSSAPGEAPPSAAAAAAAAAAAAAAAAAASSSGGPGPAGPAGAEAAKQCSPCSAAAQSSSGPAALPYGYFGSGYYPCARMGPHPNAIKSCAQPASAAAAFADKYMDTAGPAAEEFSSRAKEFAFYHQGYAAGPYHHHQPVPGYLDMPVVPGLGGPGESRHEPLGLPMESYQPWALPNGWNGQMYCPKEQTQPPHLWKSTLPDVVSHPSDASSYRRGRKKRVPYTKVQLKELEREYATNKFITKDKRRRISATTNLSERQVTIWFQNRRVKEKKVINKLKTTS

Take `COC(=O)[C@@]1(Cc2ccc(OC)cc2)[C@H]2c3cc(C(=O)N(C)C)n(Cc4ccccn4)c3C[C@H]2CN1C(=O)c1ccccc1`: the composite z-score in assay [1] was 0.544 (inactive); in the assay on XIP peptide (Xip251-270) it was -0.765. Moreover, the z-score in assay [2] is -1.54; in assay [3] it was -5.52 (inactive); in assay [4], -0.276 (inactive); in assay [5], -0.406 (inactive).

As to `CCCC=C(CCC)[C@@H](NC(=O)c1cccs1)c1ccc(C(F)(F)F)cc1`, the composite z-score in assay [1] is 0.0798 (inactive); in the assay on XIP peptide (Xip251-270), 0.477. Moreover, the z-score in assay [2] is -1.65; in assay [3], -2.14 (inactive); in assay [4], 0.247 (inactive); in assay [5] it was 0.201 (inactive).

Turning to `C=C(CCCC)/C(=C/C[C@@H](OC(C)=O)c1ccc(OCCO)cc1)c1cnc2ccccc2c1`, the composite z-score in assay [1] is 0.591 (inactive); in the assay with XIP peptide (Xip251-270), 0.751. The z-score in assay [2] is -3; in assay [3], -3.65 (inactive); in assay [4] it was -0.66 (inactive); in assay [5], -0.0832 (inactive).

`O=C1C2C=CC(C(O)c3cc(C(F)(F)F)cc(C(F)(F)F)c3)N(n3cnnc3)C2C(=O)N1Cc1ccccc1` (configuration not stated): the composite z-score was -0.0242 (inactive) in assay [1] and 0.662 in the assay on XIP peptide (Xip251-270). The z-score was -1.06 in assay [2], -2.95 (inactive) in assay [3], 0.506 (inactive) in assay [4] and 0.135 (inactive) in assay [5].

Regarding `[N-]=[N+]=NCc1ccccc1[C@@H]1OC(c2ccc(OCCCO)cc2)=N[C@]1(Cc1ccccc1)C(=O)NCC(O)CO` (some centres not stated), the composite z-score in assay [1] is -0.275 (inactive); in the assay on XIP peptide (Xip251-270), -0.0063. In addition, the z-score was -2.06 in assay [2], -2.01 (inactive) in assay [3], -0.0268 (inactive) in assay [4] and 0.117 (inactive) in assay [5].

For the molecule `CCOC(=O)C[C@H]1[C@H](OC(=O)c2ccccc2-c2ccccc2)[C@@H](NC(=O)CC(C)C)c2cc(OCCCO)ccc2N1C(=O)Cc1ccc(OC)cc1`, the composite z-score in assay [1] is -0.245 (inactive); in the assay on XIP peptide (Xip251-270), -0.328. The z-score in assay [2] was -0.106; in assay [3], -5.17 (inactive); in assay [4] it was 0.34 (inactive); in assay [5], 0.524 (inactive).

Turning to `COC(=O)[C@@]1(Cc2ccccc2)N=C(c2ccc(OCCCO)cc2)O[C@H]1c1ccccc1`, the composite z-score in assay [1] is 1.16 (inactive); in the assay with XIP peptide (Xip251-270), 0.743. Besides, the z-score in assay [2] was -1.92; in assay [3] it was -4.38 (inactive); in assay [4], -0.343 (inactive); in assay [5], -0.094 (inactive).

Turning to `CN(C)CCCCCCNC(=O)[C@H]1C[C@H]2C(=O)N[C@@H](CCCCN)C(=O)N2[C@H]1c1cccc(OCCO)c1`, the composite z-score in assay [1] was 0.867 (inactive); in the assay on XIP peptide (Xip251-270), 0.727. For the same molecule, the z-score in assay [2] was 1.05; in assay [3], -2.01 (inactive); in assay [4], -0.198 (inactive); in assay [5], -0.0886 (inactive).

For `CC(C)CNC(=O)[C@@]1(Cc2ccccc2I)c2ccccc2C(=O)N(C2CCCCC2)[C@H]1c1ccc(CO)cc1`, the results for the composite z-score (in assay [1]; with XIP peptide (Xip251-270)) were 2.15 (inactive) and 0.696, respectively. The z-score in assay [2] was -1.15; in assay [3], -3.77 (inactive); in assay [4], 0.145 (inactive); in assay [5], -0.0021 (inactive).

With `CCOC(=O)C[C@H]1[C@H](OC(=O)c2ccc(C(=O)c3ccccc3)cc2)[C@@H](NC(=O)CC(C)C)c2cc(OCCCO)ccc2N1C(=O)c1ccc2ccccc2n1`, the figures for the composite z-score (in assay [1]; in the assay on XIP peptide (Xip251-270)) were 1.24 (inactive) and 0.642, respectively. Also, the z-score is -0.057 in assay [2], -2.72 (inactive) in assay [3], -0.776 (inactive) in assay [4] and -0.687 (inactive) in assay [5].

Take `COc1ccc([C@H]2OC[C@@H]3C[C@@H](Cc4ccccc4)C(=O)N32)cc1`: the composite z-score in assay [1] was 0.617 (inactive); with XIP peptide (Xip251-270), 0.0682. Further, the z-score in assay [2] is 0.583; in assay [3], -1.06 (inactive); in assay [4], 0.375 (inactive); in assay [5], 0.0727 (inactive).

In the case of `CCOC(=O)C[C@H]1[C@H](OC(=O)c2ccc(C(=O)c3ccccc3)cc2)[C@@H](NC(=O)c2ccc3ccccc3n2)c2cc(OCCCO)ccc2N1C(=O)c1ccccc1`, the values for the composite z-score (in assay [1]; with XIP peptide (Xip251-270)) were -0.021 (inactive) and 0.545, respectively. Besides, the z-score in assay [2] was -0.894; in assay [3], -1.37 (inactive); in assay [4], 0.645 (inactive); in assay [5], 0.334 (inactive).

With `C[C@H]1NC(=O)[C@@]23C(=O)N[C@@H](Cc4ccccc4)C2[C@H](C)[C@@]2(C)O[C@H]2C3/C=C/C/C=C\CNC(=O)[C@@H]2CCCN2C1=O` (some centres not stated), the composite z-score is 0.091 (inactive) in assay [1] and 0.667 in the assay on XIP peptide (Xip251-270). In addition, the z-score in assay [2] is 0.91; in assay [3], -3.78 (inactive); in assay [4], 0.237 (inactive); in assay [5], 0.087 (inactive).

Regarding `CCCCC(CC)C(O)C1C=CC2C(=O)N(Cc3ccccc3)C(=O)C2N1n1cnnc1` (configuration not stated), the composite z-score in assay [1] is 0.0978 (inactive); in the assay on XIP peptide (Xip251-270), 0.671. Besides, the z-score in assay [2] was -0.465; in assay [3] it was -3.42 (inactive); in assay [4], 0.419 (inactive); in assay [5], -0.454 (inactive).

With `CN(C)CCCCCCNC(=O)[C@H]1C[C@H]2C(=O)N3CCC[C@H]3C(=O)N2[C@H]1c1ccc(O)cc1`, the results for the composite z-score (in assay [1]; in the assay on XIP peptide (Xip251-270)) were 1.75 (inactive) and 0.926, respectively. Also, the z-score in assay [2] was -1.15; in assay [3] it was -0.246 (inactive); in assay [4], -0.0982 (inactive); in assay [5] it was 0.307 (inactive).

For the molecule `CC(C)[Si](C#Cc1ccc(Oc2ccccc2)cc1)(O[Si](C#Cc1ccc(Oc2ccccc2)cc1)(C(C)C)C(C)C)C(C)C`, the composite z-score was 0.467 (inactive) in assay [1] and -0.0968 with XIP peptide (Xip251-270). The z-score in assay [2] was -1.37; in assay [3], -2.37 (inactive); in assay [4], -1.01 (inactive); in assay [5], -0.556 (inactive).

Turning to `CCCCCN1CC=CC23O[C@@H]4/C=C\CCC(C)OC(=O)C4[C@H]2C(=O)N(C(C)CO)[C@@H]3C1=O` (some centres not stated), the composite z-score is 0.176 (inactive) in assay [1] and 0.0664 in the assay with XIP peptide (Xip251-270). Further, the z-score is -0.107 in assay [2], -4.77 (inactive) in assay [3], -0.808 (inactive) in assay [4] and -0.732 (inactive) in assay [5].
